# In PubChem BioAssay:
# What was measured:
# [1] = system: Human papillomavirus type 1a protein E7 (residues 44-93); experiment: small molecules binding HPV E7 44-93 – biochemical, small-molecule microarray, residues 44-93, 635 nm fluorescence, primary screen (AID 1108); conditions: fluorescence 635 nm, higher = more signal;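 also: E7 fragment applied at 1 µg/mL in TBST for 1 h at 4 C; score combines spot fluorescence with its signal to noise ratio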
# [2] = hepatitis C replication reporter changes, two-sided – Huh7 cells, luciferase reporter, HCV replication inhibitor project, primary screen (AID 1109); conditions: Huh7 HCV replicon luciferase reporter, 48 h; higher = more signal;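 also: huh7 hepatoma cells harbouring a luciferase neomycin HCV replicon reporter; luciferase luminescence as measure of HCV replicon replication; test concentration not given here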
# [3] = biological target: Left-right determination factor 2 (Homo sapiens) (UniProt O00292); experiment: small molecules binding LEFTY2 protein – biochemical, small-molecule microarray, 635 nm fluorescence scan, primary screen (AID 1110); conditions: higher = more signal
# Sequence of Left-right determination factor 2 (Homo sapiens) (O00292 whole entry, looked up): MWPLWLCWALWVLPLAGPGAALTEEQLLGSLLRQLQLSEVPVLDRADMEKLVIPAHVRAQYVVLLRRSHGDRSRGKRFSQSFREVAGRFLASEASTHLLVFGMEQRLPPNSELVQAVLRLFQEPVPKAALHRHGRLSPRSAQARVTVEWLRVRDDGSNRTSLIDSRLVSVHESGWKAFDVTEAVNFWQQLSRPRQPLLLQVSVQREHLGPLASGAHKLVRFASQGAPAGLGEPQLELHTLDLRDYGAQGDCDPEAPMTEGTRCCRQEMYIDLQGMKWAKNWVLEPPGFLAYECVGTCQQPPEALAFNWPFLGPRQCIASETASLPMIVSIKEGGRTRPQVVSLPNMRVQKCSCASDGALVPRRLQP
# [4] = biological target: Calmodulin-1 (Homo sapiens) (UniProt P0DP23); experiment: small molecules binding calmodulin-1 with EGTA – biochemical, small-molecule microarray, Cy5-labelled CALM1, profiling panel (AID 1111); conditions: Cy5-CALM1 binding fluorescence, higher = more signal;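 also: labelled calmodulin applied in Tris saline Tween buffer holding calcium plus EGTA and DTT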
# [5] = biological target: Calmodulin-1 (Homo sapiens) (UniProt P0DP23); experiment: small molecules binding Ca-loaded calmodulin-1 – biochemical, small-molecule microarray, Cy5-labelled CALM1, plus calcium, artefact control for SMM control-protein annotation, profiling panel (AID 1112); conditions: Cy5-CALM1 binding fluorescence, higher = more signal;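 also: score merges spot fluorescence with signal to noise from triplicate slides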
# [6] = probe aWnt5a binding to arrayed compounds – biochemical, biotinylated probe, 635/667 nm fluorescence, primary screen (AID 1113); conditions: small-molecule microarray, higher = more signal;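 also: score merges 667 nm fluorescence intensity with signal-to-noise per printed feature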
# [7] = probe aShh binding to arrayed compounds – biochemical, biotinylated probe, 635/667 nm fluorescence, primary screen (AID 1114); conditions: small-molecule microarray, higher = more signal;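 also: probe is biotin-labelled aShh protein from a stem cell growth factor screen; measures binding of labelled protein to compounds printed on the slide; score merges feature fluorescence at 667 nm with signal-to-noise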
# [8] = probe aNog binding to arrayed compounds – biochemical, biotinylated probe, 635/667 nm fluorescence, primary screen (AID 1115); conditions: small-molecule microarray, higher = more signal;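 also: probe is biotinylated aNog protein used at 0.15 µg/mL for 1 h at 4 C; z-score combines 667 nm fluorescence of each spot with its signal to noise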
# [9] = biological target: Torsin-1A-interacting protein 1 (Homo sapiens) (UniProt Q5JTV8); experiment: compound microarray binding of lysate hLAP1 – cell lysate, small-molecule microarray, COS7 lysate, 635/667 nm fluorescence, primary screen (AID 1116); conditions: 635 nm fluorescence, higher = more signal
# Sequence of Torsin-1A-interacting protein 1 (Homo sapiens) (Q5JTV8 whole entry, looked up): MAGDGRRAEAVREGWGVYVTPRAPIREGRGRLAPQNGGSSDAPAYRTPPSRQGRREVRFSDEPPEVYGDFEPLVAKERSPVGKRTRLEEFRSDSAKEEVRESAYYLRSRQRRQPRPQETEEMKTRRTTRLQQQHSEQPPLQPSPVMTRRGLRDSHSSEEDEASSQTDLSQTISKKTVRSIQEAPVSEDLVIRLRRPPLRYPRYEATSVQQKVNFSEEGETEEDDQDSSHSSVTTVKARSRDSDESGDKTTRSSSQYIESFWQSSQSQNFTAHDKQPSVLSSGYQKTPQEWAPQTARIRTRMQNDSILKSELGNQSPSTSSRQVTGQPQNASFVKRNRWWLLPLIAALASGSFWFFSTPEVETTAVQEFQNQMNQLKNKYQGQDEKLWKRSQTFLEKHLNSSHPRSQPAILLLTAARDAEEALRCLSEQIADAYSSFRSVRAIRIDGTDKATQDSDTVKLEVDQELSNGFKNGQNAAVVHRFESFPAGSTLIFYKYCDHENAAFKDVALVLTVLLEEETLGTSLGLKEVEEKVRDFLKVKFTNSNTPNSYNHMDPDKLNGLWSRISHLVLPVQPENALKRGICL
# [10] = biological target: Alpha-bungarotoxin (Bungarus multicinctus) (UniProt P60615); experiment: compounds binding labelled alpha-BTX control protein – biochemical, small-molecule microarray, Alexa647 label, 635/667 nm fluorescence, artefact control for SMM control protein annotation, profiling panel (AID 1117); conditions: alpha-BTX-A647 binding fluorescence, higher = more signal
# Sequence of Alpha-bungarotoxin (Bungarus multicinctus) (P60615 whole entry, looked up): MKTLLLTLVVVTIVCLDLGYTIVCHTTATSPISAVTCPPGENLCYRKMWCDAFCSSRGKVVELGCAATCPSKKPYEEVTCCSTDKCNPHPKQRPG
SMILES,composite z-score [1],z-score [2],composite z-score [3],composite z-score [4],composite z-score [5],composite z-score [6],composite z-score [7],composite z-score [8],composite z-score [9],composite z-score [10]
CCOC(=O)C[C@H]1[C@H](OC(=O)c2ccc(-c3ccccc3)cc2)[C@@H](NC(=O)CC(C)C)c2cc(OCCCO)ccc2N1C(=O)c1ccccc1,1.07,-1.96,0.0613,0.232,0.462,-0.0718,-0.2,-0.1,0.266,0.198
CCOC(=O)C=Cc1ccccc1O,1.22,-2.36,0.233,-0.166,-0.72,-0.0462,0.151,-0.0381,0.0446,0.377
C=C(COC)C(=O)CC[C@@H](OC(=O)c1cccnc1)c1ccccc1OCCO,-1.05,-3.82,0.078,-1.08,-0.497,-0.096,-0.0553,0.412,0.519,-0.387
O=C(O)[C@@H]1C[C@@H]2C(=O)N3CCC[C@H]3C(=O)N2[C@@H]1c1cccc(OCCO)c1,1.49,-0.444,1.56,1.69,0.815,0.94,2.65,3.05,3.85,2.99
O=C1OCCC=C[C@H]2OC34C=CCN(c5ccc(Cl)cc5)C(=O)[C@H]3N(CCCCCCO)C(=O)[C@@H]4C12 (stereo not given in full),-0.344,-0.476,-1.25,-0.869,-0.593,-0.152,-0.109,0.0422,-0.307,-1.35
COc1ccc(NC(=O)O[C@H]2[C@@H]3OC(=O)[C@H](Cc4cccc(Br)c4)C/C=C/C[C@@H](Cc4cccc(Br)c4)C(=O)O[C@H]3[C@@H](OC)O[C@@H]2CO)cc1,0.277,0.714,0.601,0.492,-0.062,-0.027,0.235,0.325,0.882,0.526
CCCNC(=O)[C@@]1(Sc2ccc(C)cc2)CC(=O)N(C(C)C)[C@@H]1c1ccc(CO)cc1I,-0.593,-2.03,-1.7,1.31,0.944,-0.178,-0.0553,0.909,0.669,-0.432
[N-]=[N+]=NCc1ccccc1C[C@@]1(C(=O)N2CCCCC2)N=C(c2ccc(OCCCO)cc2)O[C@@H]1c1ccccc1CN=[N+]=[N-],0.905,-2.73,-0.133,2.02,1.37,-0.101,-0.0626,1.31,1.01,1.5
CC(C)OC(=O)CC(=O)CC(O)c1ccc([N+](=O)[O-])cc1 (stereo not given),1.13,-0.601,-0.698,-0.759,-0.833,0.093,0.163,0.431,0.47,-0.292
C=C[C@@H](OC)[C@H](OC(=O)Nc1ccc(OC)cc1)c1ccc(OC)c(O)c1,-0.546,0.15,-1.86,-0.56,-0.194,-0.154,-0.367,-0.45,-0.386,-0.382
CO[C@H]1O[C@H](CO)[C@@H](OC(=O)Nc2ccc(C#N)cc2)[C@@H]2OC(=O)[C@H](Cc3cccc(Br)c3)C/C=C/C[C@@H](Cc3cccc(Br)c3)C(=O)O[C@@H]12,1.02,-3.4,0.721,0.211,-0.121,-0.104,0.326,0.886,0.318,0.764
COCCOC(=O)N1C(=O)[C@@]2(c3cc(C#CCC(C(=O)OC)C(=O)OC)ccc31)[C@H](c1ccc(O)cc1)N1[C@H](c3ccccc3)[C@H](c3ccccc3)OC(=O)[C@H]1[C@@H]2C(=O)NC[C@H](O)c1ccccc1,1.33,-0.496,0.485,1.91,0.67,-0.0172,-0.147,-0.346,1.06,0.353
COCC1=C2[C@@H](CCc3ccccc3)OB(O)C[C@@H]2[C@@H]2C(=O)N(C)C(=O)[C@@H]2C1,-0.152,-1.2,0.211,-0.344,-0.294,-0.0405,-0.138,-0.205,0.226,-0.273
CCOC(=O)C=Cc1cc(F)ccc1O,0.261,-1.36,-0.251,-0.297,-0.352,-0.0462,0.0469,-0.181,-0.207,0.0531
C=CCC(OC(C)=O)[C@@H]1[C@@H](N(Cc2cccc3ccccc23)C(=O)c2ccc(-c3ccccc3)cc2)c2cc(OCCCO)ccc2N1C(=O)c1ccc(-c2ccccc2)cc1 (stereo not given in full),0.635,-0.681,0.385,0.603,1.16,-0.0819,0.0899,0.355,0.35,0.439
COCCCNC(=O)[C@@]1(c2ccc([N+](=O)[O-])cc2)CC(=O)N(C(C)C)[C@@H]1c1ccc(CO)cc1,-1.48,0.198,-0.195,-1.61,-0.129,0.0559,-0.211,-0.261,1.94,1.88
COCCOC(=O)N1C(=O)[C@@]2(c3cc(C#CC4=CCCCC4)ccc31)[C@H](c1ccc(O)cc1)N1[C@H](c3ccccc3)[C@H](c3ccccc3)OC(=O)[C@H]1[C@@H]2C(=O)NC[C@H](O)c1ccccc1,1.39,-1.66,0.623,0.713,0.135,0.0324,0.296,-0.614,1.39,0.791
O=C1C2C=CC(C(O)c3cc(C(F)(F)F)cc(C(F)(F)F)c3)N(Nc3ccccc3F)C2C(=O)N1c1ccccc1 (stereo not given),0.962,-2.74,-0.327,0.896,0.681,-0.043,0.957,1.97,0.985,0.383
COc1ccc(C#Cc2ccc3c(c2)[C@]2(C(=O)N3)[C@H](C(=O)N3CCCCCCC3)[C@H]3C(=O)O[C@H](c4ccccc4)[C@H](c4ccccc4)N3[C@@H]2c2ccc(O)cc2)cc1,0.871,-0.764,0.536,1.51,0.426,0.19,0.162,2.3,2.85,1.22
CCOC(=O)C1=C[C@@H](C(C)(C)C)N(S(=O)(=O)c2ccc(C)cc2)[C@H]1c1ccccc1,0.834,-2.05,0.561,1.99,0.838,0.0873,0.0469,0.109,1.26,1.11
C=CCC(OC(C)=O)[C@@H]1[C@@H](N(Cc2ccc(-c3ccccc3)cc2)C(=O)c2ccc(C)cc2)c2cc(OCCCO)ccc2N1C(=O)Cc1ccc2ccccc2c1 (stereo not given in full),-0.579,-0.588,-0.0611,-0.117,0.53,-0.0794,-0.349,0.0127,1.68,0.0941
CN1C(=O)C2C=CC(C(O)c3cc(C(F)(F)F)cc(C(F)(F)F)c3)N(Nc3ccccc3)C2C1=O (stereo not given),0.792,-1.08,-0.715,0.345,-0.151,-0.0346,-0.138,0.369,1.68,0.0299
COCCOC(=O)N1C(=O)[C@@]2(c3cc(C#CC4=CCCCC4)ccc31)[C@H](C(=O)N1CCCCCCC1)[C@H]1C(=O)O[C@H](c3ccccc3)[C@H](c3ccccc3)N1[C@@H]2c1ccc(OCCO)cc1,1.18,-2.08,0.654,1.02,1.04,0.302,0.936,-0.412,1.05,0.845
COC(=O)C(CC#Cc1ccc2c(c1)[C@]1(C(=O)N2)[C@H](C(=O)Nc2nc3ccccc3s2)[C@H]2C(=O)O[C@H](c3ccccc3)[C@H](c3ccccc3)N2[C@@H]1c1ccc(OCCO)cc1)C(=O)OC,1.39,-1.85,0.768,1.52,0.326,0.189,0.427,1,2.02,1.62
